From PubChem BioAssay (NCI)
The panel holds about 83,000 compounds, 20% with a hit somewhere; the sample as a whole holds those more often.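 How to read the values: 0–100, growth inhibition (40 = 60% inhibited); 0, no net growth; -100 to 0, cell death (-40 = 40% of starting cells died; -100 = all dead).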 Values without a mark were called inactive. The source made the active and inactive calls. The calls were made as follows: active = growth percent below 10; inactive = the rest.

Key:
Experiment in all cases: NCI-60 one-dose screen, 48 h (100 = growth as untreated, 0 = no growth, -100 = all killed)
Conditions in all cases: 10 µM unless noted
DU-145 prostate = test system: DU-145 prostate
MALME-3M melanoma = test system: MALME-3M melanoma
MDA-MB-231 breast = test system: MDA-MB-231 breast
RXF 393 renal = test system: RXF 393 renal
SF-268 CNS = test system: SF-268 CNS
SF-295 CNS = test system: SF-295 CNS
SF-539 CNS = test system: SF-539 CNS
UACC-257 melanoma = test system: UACC-257 melanoma
M14 melanoma = test system: M14 melanoma
HCT-15 colon = test system: HCT-15 colon
HT29 colon = test system: HT29 colon
SNB-75 CNS = test system: SNB-75 CNS
SNB-19 CNS = test system: SNB-19 CNS
U251 CNS = test system: U251 CNS
PC-3 prostate = test system: PC-3 prostate
SK-MEL-5 melanoma = test system: SK-MEL-5 melanoma
UACC-62 melanoma = test system: UACC-62 melanoma
LOX IMVI melanoma = test system: LOX IMVI melanoma
SK-MEL-28 melanoma = test system: SK-MEL-28 melanoma
K-562 leukemia = test system: K-562 leukemia

Row | Structure (SMILES) | growth (DU-145 prostate) | growth (MALME-3M melanoma) | growth (MDA-MB-231 breast) | growth (RXF 393 renal) | growth (SF-268 CNS) | growth (SF-295 CNS) | growth (SF-539 CNS) | growth (UACC-257 melanoma) | growth (M14 melanoma) | growth (HCT-15 colon) | growth (HT29 colon) | growth (SNB-75 CNS) | growth (SNB-19 CNS) | growth (U251 CNS) | growth (PC-3 prostate) | growth (SK-MEL-5 melanoma) | growth (UACC-62 melanoma) | growth (LOX IMVI melanoma) | growth (SK-MEL-28 melanoma) | growth (K-562 leukemia)
1 | COc1ccc(C2=C(c3ccccc3)c3ccc(OC(C)=O)cc3OC2(C)C)cc1 | 105% | 107% | 68.2% | 95.8% | 102% | 72.3% | 102% | 145% | 110% | 80.4% | 105% | 118% | 111% | 95.7% | 72.4% | 93.1% | 83.5% | 71.4% | 100% | 
2 | COc1ccc(-c2nc(N/N=C/c3cccc(Br)c3)nc(N3CCOCC3)c2C#N)cc1 | 49.8% | 7.31% (active) | 72.2% |  | 81.4% | 54.2% | 55.9% | -17.9% (active) | 24.8% | 7.3% (active) | 21.5% | -17.7% (active) |  | 52.4% | 47.8% |  | 84.4% | 91.3% | -8.47% (active) | 3.14% (active)
3 | Cc1ccc(/C=C/C(=O)c2ccc(N)cc2)c(C)c1 | 78.3% | -75.6% (active) | 56.8% |  | 36.6% | 95.5% | 91% | 108% | 50.6% | 18.6% | 60.9% | 97.8% | 85.7% | 54.1% | 91.6% | 96% | 86.8% | -91.5% (active) | 105% | 
4 | COc1ccc(/C=N/NC(=O)c2cccc3cc[nH]c23)cc1O | 28.3% | 43% | 55.2% |  | 53% | -20.3% (active) | -18.8% (active) | 47.3% | 0.307% (active) | 33.2% | 19.7% | 18.6% |  |  | 31.5% | 2.92% (active) | 33% | 53.1% | 63.4% | 27.8%
5 | CN1CCN(C(=O)[C@]2(C)CC[C@]3(C)CC[C@]4(C)C(=CC(=O)[C@@H]5[C@@]6(C)CCC(=O)NC(C)(C)[C@@H]6CC[C@]54C)[C@@H]3C2)CC1 | 97.6% | 95.9% | 107% |  | 94.3% | 98.3% | 92% | 103% | 105% | 94.6% | 86.9% | 73.7% |  | 86.7% | 88.8% |  |  | 84.6% | 101% | 
6 | CC(=O)OCCCCCNc1ccccc1 | 106% | 103% | 98% | 123% | 99.4% | 110% | 94.2% | 110% | 113% | 107% | 99.2% | 103% | 107% |  | 100% |  | 106% | 100% | 106% | 
7 | CC(C)Cc1ccc(C(C)C(=O)NCc2ccc(Cn3c(=O)sn(-c4ccc(Cl)cc4)c3=O)cc2)cc1 (centres undefined) | 84.4% | 79.2% | 66.1% |  | 79.9% | 80.9% | 63% | 81.1% | 84.7% | 83.2% | 75.6% | 79.4% | 83.9% |  | 82.8% | 94.1% | 66.4% | 76.1% | 77% | 
8 | O=C(O)CNC(=O)CN1C(=O)c2ccccc2C1=O | 120% | 98.6% | 114% |  | 106% | 103% | 107% | 76.6% | 92.7% | 105% | 110% | 90.4% |  | 96.8% | 84.1% | 99.6% | 108% | 95% | 103% | 85.8%
9 | Cc1ccc2[nH]c(=O)cc(-n3nncc3COc3ccc(C=O)cc3)c2c1 | 105% | 100% | 101% |  | 102% | 104% | 99.4% | 116% | 103% | 102% | 105% | 91.2% | 102% | 102% |  |  | 93.7% | 99.6% | 113% | 
